Gal4-VP16 FLuc: inhibits Gal4-VP16 luciferase reporter, ROR gamma counter-screen; Drosophila S2 Gal4-VP16 UAS-luciferase, luminescence, 20 h; Potency, µM (series often up to 53.6 µM), usual class: inhibitors; 310,000 tested, 3.5% active;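 also: Gal4-VP16 expression switched on by copper sulfate through the metallothionein promoter; nearly all actives have a fitted effect of over 50% in size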
RORgamma inh: blocks mouse ROR gamma transcriptional activity | P51450 | Drosophila S2 Gal4-RORgamma UAS-luciferase reporter, 20 h | Potency, µM (titrated, usually from 53.6 µM), usual class: inhibitors | 310,000 tested, 5.4% active | AID 2551; also: nearly all actives have a fitted effect of over 60% in size
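Stably transfected Drosophila Schneider cells are the test system, with ROR gamma fused to Gal4 and luciferase under UAS control; luminescence is read after 20 hr of 700 uM copper sulfate induction at ambient temperature.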
Coupling enz: counter-screen for Giardia aldolase inhibitors: coupling enzyme system. 290,000 tested, 0.67% active. activity change, negative = inhibition, % at 58.2 µM, hits read low. coupling enzyme system counterscreen, AmpLite Red fluorescence; in the data active = activity change below about -30%
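Compounds tested against the coupling enzymes alone at 57.5 uM final; readout was AmpLite Red fluorescence (525/598 nm) after 20 min at RT.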
TrxR1 substrate: is turned over as a substrate by rat TrxR1; Potency, µM (top dose mostly 114 µM); purified TrxR1 substrate turnover, NADPH consumption readout; 390,000 tested, 0.01% active; O89049; also: nearly all actives have a fitted effect of over 50% in size
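Rat TrxR1, dispensed at 90 nM, was prereduced with 400 uM NADPH (final) for 5 min at ~22 deg C, then incubated with compound 15 min before 400 uM selenite. A first-read NADPH fluorescence drop versus no-compound background flagged substrates.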
GALK inh: galactokinase (human) inhibition | Purified GALK, Kinase-Glo residual ATP luminescence | 270,000 tested, 0.007% active | AID 1868 | Potency, µM (series often up to 57.5 µM), usual class: inhibitors
Target sequence (P51570 whole entry, looked up): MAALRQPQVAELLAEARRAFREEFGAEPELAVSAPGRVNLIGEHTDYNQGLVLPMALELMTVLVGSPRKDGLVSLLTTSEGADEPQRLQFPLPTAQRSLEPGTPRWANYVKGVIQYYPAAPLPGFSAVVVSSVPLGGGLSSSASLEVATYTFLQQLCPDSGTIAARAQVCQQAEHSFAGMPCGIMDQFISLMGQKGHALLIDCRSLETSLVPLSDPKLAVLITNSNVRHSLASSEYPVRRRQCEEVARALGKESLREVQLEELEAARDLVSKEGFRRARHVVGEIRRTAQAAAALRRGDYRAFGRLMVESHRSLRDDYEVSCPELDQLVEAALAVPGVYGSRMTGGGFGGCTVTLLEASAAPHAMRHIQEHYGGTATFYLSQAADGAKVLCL
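Compounds were pin-transferred into ATP buffer (35 uM final), then GALK plus galactose (5 nM, 100 uM final) was added. After 1 h at room temperature, Kinase-Glo Plus was added and luminescence read after 10 min.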
rTrxR1 inhibitor: blocks rat thioredoxin reductase 1; 390,000 tested, 1% active; recombinant rTrxR1, NADPH fluorescence consumption, selenite substrate; O89049; Potency, µM (doses to about 114 µM), most hits filed as inhibitors; also: nearly all actives have a fitted effect of over 65% in size
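Rat TrxR1 (90 nM in the dispensed reagent) was pre-reduced with 400 uM NADPH for 5 min at room temperature, then incubated with compound for 15 min. After 400 uM selenite was added, NADPH fluorescence (Ex 340/Em 450 nm) was followed for 8 min.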
A number is an active result; 0 = inactive; ? = inconclusive; - = no result shown; ! = a repeat was not active; [ ] = dose if it differs, or a comment. In the library only some 5.9% were active in any assay of this set; here they are far more common. Unless noted, calls follow the shape of the dose curve; as a rule, active = well fitted curve in the direction sought with a large enough effect; inconclusive = small, poorly fitted or top-dose-only effect, or another doubt; inactive = no such curve, though single readings can be large; an effect the other way counts as inactive or inconclusive.

SMILES	Gal4-VP16 FLuc	RORgamma inh	Coupling enz	TrxR1 substrate	GALK inh	rTrxR1 inhibitor
O=C(Nc1ccc2c(c1)OCCO2)C1c2ccccc2C(=O)N2CCc3ccccc3C12 (stereo not drawn)	0	?	0	0	0	0
O=C(COC(=O)c1cc2ccccc2cc1O)NCc1ccccc1	-	-	-	0[2.29 µM]	-	0
Cn1ccnc1SCC(=O)c1ccc2ccccc2c1	?	11µM	0	0	0	0
CN(c1ccccc1)S(=O)(=O)c1ccc(C(=O)Nc2nnc(-c3ccc(F)cc3)o2)cc1	1.6µM	1µM	0	0	0	0
CS(=O)(=O)CCCCN=C=S	0	13µM	0	-	-	-
CC(O)[C@H]1CC[C@H]2[C@@H]3CC[C@H]4C[C@@H](O)CC[C@]4(C)[C@H]3/C(=N/O)C[C@]12C (stereo partly drawn)	-	-	-	0	-	0
Cc1cc2nc3c(=O)[nH]c(=O)nc-3n(CC(O)C(O)C(O)CO)c2cc1C (stereo not drawn)	0	0	-33!	-	-	-
Cc1cc(C(=O)N2CCc3ccccc32)c2cc(F)ccc2n1	0	0	0	0	0	0
COc1ccc(C)cc1NC(=O)CSc1ccc(-c2ccco2)nn1	0	?	-	0	0	16µM
O=C(NCc1ccccc1)c1ccc(S(=O)(=O)N2CCCc3ccccc32)cc1	0	?	0	0	0	0
CC(C)(C)NC(=O)/C(=C/c1ccco1)c1ccccc1	0	0	0	0	0	0
CC(NC(=S)Nc1ccc(OC(F)F)c(Cl)c1)C(C)(C)C (stereo not drawn)	13µM	2.8µM	0	0	0	0
O=C(O)c1cc(-c2ccco2)nc2ccccc12	0	0	0	0	0	?
COc1ccc(NS(=O)(=O)c2cccc(NC(=O)C3=NN(c4ccccc4)C(=O)CC3)c2)cc1	11µM	?	0	0	0	0
COc1ccc(Cc2nnc(N/N=C/c3ccc(C)o3)[nH]c2=O)cc1	0	11.2µM	0	0	0	0
CCOC(=O)c1c(C)[nH]c(N=Nc2ccc(C)cc2C)c1C	0	0	0	0	0	0
NC(=O)c1ccc(OCc2ccccc2)nc1	-	-	-	0	-	0
CC(C)c1ccc(NC(=S)N2CCCC2)cc1	?	10µM	0	0	0	0
Cc1cc(C)cc(NC(=O)N2CCCC2C(=O)NCc2ccco2)c1 (stereo not drawn)	0	0	0	0	0	0
Cc1[nH]n2c(=O)c3c(nc2c1-c1ccccc1)CCCC3	?	11µM	0	0	0	0
Cc1ccc(/C(=N/Nc2ncnc3ccccc23)C(=O)O)cc1	0.891µM	0.0501µM	0	0	0	0
Cc1ccc(/C=C/C(=O)NCC2COc3ccccc3O2)o1 (stereo not drawn)	0	?	0	0	0	16µM
O=C(CSc1nnc(-c2n[nH]c3ccccc23)n1-c1ccccc1)Nc1cccc(Cl)c1	0	0	0	0	0	0
COc1cccc(C2=CC(c3cccs3)n3nnnc3N2)c1 (stereo not drawn)	0	0	0	0	0	0
O=C/C=C/c1ccc(O)cc1	0	0	0	-	-	-
SMILES	Gal4-VP16 FLuc	RORgamma inh	Coupling enz	TrxR1 substrate	GALK inh	rTrxR1 inhibitor
Cc1cccc(OCCn2c(=S)[nH]c3ccccc32)c1	1.58µM	1.26µM	0	0	0	0
COc1ccccc1NC(=S)NC(=O)CCCOc1ccc(Cl)cc1Cl	16µM	10µM	0	0	0	?
CCOC(=O)/C=C(/C)N1N=C(c2ccc(OC)cc2)CC1c1cccc([N+](=O)[O-])c1 (stereo not drawn)	0	0	0	0	0	50.1µM
COc1ccc(/C=C/C(=O)NC(=S)NNC(=O)c2ccco2)cc1	?	3.2µM	0	0	0	?
Cc1cc(C)c(C#N)c(SCC(=O)Nc2nnc(-c3ccccc3)s2)n1	0	0	0	0	0	0
C=CCN1CCN(C(c2ccc(OC)c(OC)c2)c2nnnn2C(C)(C)C)CC1 (stereo not drawn)	0	0	-72	0	0	?
Cn1nnc(NC(=S)NC(=O)c2ccco2)n1	10µM	?	-42.7	0	0	0
Cc1cc(Nc2ccc3ccccc3c2)n2ncnc2n1	?	6.3µM	0	0	0	0
O=C(c1cc2ccccc2o1)N1CCOCC1	-	-	-	0	-	0
Cn1cccc1-c1cc(C(=O)N/N=C/c2ccc(Cl)cc2)[nH]n1	0	0	0	0	0	0
CCc1ccccc1NC(=S)N(CCOC)C(C)c1ccco1 (stereo not drawn)	0	13µM	0	0	0	0
Cc1ccc(C)c(NC(=S)Nc2ccc(S(=O)(=O)Nc3ncccn3)cc2)c1	?	?	0	0	0	0
CCOC(=O)C1CCN(C(=O)c2c(C)oc3c2C(=O)c2ccccc2C3=O)CC1	?	11µM	-47	0	-	0
CCC(=O)c1ccc(N2CCN(C(=O)Cc3ccccc3)CC2)c(F)c1	?	?	0	0	0	0
CC(C)(C)c1cc(C(C)(C)C)c2oc(=O)c(-c3nc4ccc(C(=O)O)cc4[nH]3)cc2c1	-	-	-	0	-	0
COCCNc1nc(-c2ccc(N(C)C)cc2)nc2ccccc12	0	?	0	-	-	-
CC(=O)[C@]1(O)Cc2c(O)c3c(c(O)c2[C@@H](O[C@H]2C[C@H](N)[C@H](O)[C@H](C)O2)C1)C(=O)c1c(O)cccc1C3=O	7.1µM	3.5µM	-35	-	-	-
CC(C)(C)OC(=O)N(CCc1ccccc1)Cc1ccc(OCc2cccc(NC(=O)c3ccccc3)c2)cc1	-	-	-	0	-	0
CCNC(=S)NNC(=O)c1cccs1	0	11µM	0	0	0	0
CC1CCN(c2nc3ccccn3c(=O)c2C=O)CC1	0	0	0	0	0	0
Cc1cccc(C(=O)NC(=S)NCc2ccccc2)c1	-	-	-	0	-	0
CCn1c(NC(=O)c2cccs2)nc2ccccc21	1.1µM	0.71µM	0	0	0	0
c1ccc2[nH]c(NN=C3CCCCCC3)nc2c1	?	11.2µM	0	0	0	0
COc1ccc(O)c(/C=N/NC(=O)c2c(C)nnn2-c2nonc2N)c1	?	11.2µM	0	0	0	0
Cc1ccc2c(c1)c1c(c(=O)n(-c3ccccc3)c(=O)n1CC(=O)NCC1CCCO1)n2C (stereo not drawn)	0	0	-	0	0	0
O=C(N/N=C/c1ccccc1Cl)c1ccncc1	0	0	0	0	0	0
Cc1cc(C(=O)NCCC2=CCCCC2)c(C)o1	?	10µM	0	0	0	32µM
O=C(NNC(=O)c1cccnc1)c1ccncc1	0	0	0	0	0	0
Cc1nc2ccc(N=NN(C)C)cc2[nH]1	0	0	-35	0	0	0
COc1ccc(C(=O)/C(=C\c2ccco2)N2C=CC=CC2=C(C#N)C#N)cc1	3.5µM	4µM	0	0	0	8.9µM

Source: PubChem BioAssay (National Center for Advancing Translational Sciences (NCATS))
